Experimental data as given in PubChem BioAssay AID361 (National Center for Advancing Translational Sciences (NCATS), 2006).
About 600 (1.2%) of roughly 51,000 compounds were called active. Another 2% or so got no clear call; they are omitted. Rule as the data show it: active = potency below about 11 µM; inconclusive = mostly about 12 µM to 25 µM; inactive = weaker than that;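 the screen sought inhibitors and activators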. Shown is part of a subset that was picked to be rich in actives.

These compounds were tested on pyruvate kinase (Bacillus stearothermophilus) (assay: Pyruvate Kinase). Details: purified pyruvate kinase, luminescence ATP production; ribose 5-phosphate activator present at AC10.
Method: Pyruvate kinase (partially purified from Bacillus stearothermophilus) was assayed for its ability to generate ATP from ADP using phosphoenolpyruvate (PEP) as a substrate. ATP generation was detected in a coupled reaction by luciferase-mediated luminescence, an ATP-dependent process. Pyruvate kinase substrates, PEP and ADP, were present in the assay at Km and […]-fold below Km respectively. The enzyme was assayed at an intermediate level of activity to screen for inhibitors and activators. In addition, ribose 5 phosphate, a positive modulator of pyruvate kinase, was included in the assay at AC10 in order to identify possible potentiators.
NCGC Assay Protocol Summary:
Three uL of substrate mix (final concentration, 50 mM imidazole pH 7.2, 50 mM KCl, 7 mM MgCl2, 2 mM PEP, 0.1 mM ADP, 0.7 nM ribose 5 phosphate, 0.01% Tween 20, 0.05% BSA) was dispensed into 1536 well plates. 23 nL of compound were delivered by a pin tool and 1 uL of enzyme mix (final concentration, 10 nM pyruvate kinase, 50 mM imidazole pH 7.2, 0.05% BSA) was added. After centrifugation at 1000 rpm for less than a minute, plates were incubated at room temperature for 2 hours. Three uL of detection and kinase stop mix (PKLight, Cambrex) was added, the plates centrifuged, and luminescence read by a ViewLux (Perkin Elmer) at 5 second exposure/plate. Data were normalized to the controls for AC100 stimulation (5 uM ribose 5 phosphate) and to AC100 inhibition (110 uM luteolin).
Potency is read from the fitted curve at half-maximal effect.

Potency, active:
O=C(Nc1ccc(Cl)cn1)c1cnn2cccnc12 8.73 µM, COc1ccc(-c2cc3ccc(OCc4nn[nH]n4)cc3oc2=O)cc1 5.08 µM, C=CCn1c(C)cc(C(=O)CN2C(=O)c3ccccc3C2=O)c1C 5.37 µM, COc1ccc(-c2cn3ccsc3n2)cc1 4.01 µM, O=C(OC1CCOC1=O)c1ccc(-c2nc3ccccc3s2)s1 (stereo not drawn) 4.84 µM, O=C(Nc1ccc(NC(=O)c2cccs2)cn1)c1ccco1 7.2 µM, COc1ccc(N(Cc2cc3cc(OC)ccc3[nH]c2=O)S(C)(=O)=O)cc1 7.73 µM, N#Cc1nc(-c2ccc(OCc3ccccc3)cc2)oc1NCCCN1CCOCC1 1.88 µM, OCCCN1c2ccccc2Nc2nnc(-c3ccccc3)cc21 6.08 µM, Cn1c(C(=O)NCCN2CCc3ccccc3C2)cc2c(=O)[nH]c3ccccc3c21 9.21 µM, c1c2c(cc3sc(N4CCCCC4)nc13)OCCO2 1.52 µM, CCOC(=O)C1CCN(c2ncnc3c2oc2ccc(Br)cc23)CC1 10.6 µM, COC(=O)c1sc(NC(=O)c2ccc(OC)cc2OC)nc1C 0.093 µM

Potency, inactive:
CCCOc1ccc(CN(CCO)CCO)cc1C(=O)OC > 57 µM, CCCCN(C)C(=O)C1CCN(Cc2ccccn2)CC1 > 57 µM, COc1cccc(NC(=O)c2ccccc2SC)c1 > 57 µM, Cc1ccccc1-n1c(SCC(=O)NCc2cccs2)nnc1-c1ccncc1 > 57 µM, COC(=O)c1ccc2c(=O)n(CC3CCCO3)c(=S)[nH]c2c1 (stereo not drawn) > 57 µM, CCC(=O)Nc1ccc(C(=O)Nc2ccc3c(c2)C(=O)N(CC2CCCO2)C3=O)cc1 (stereo not drawn) > 57 µM, O=C(O)c1ccc(NC(=O)c2cccs2)cc1 > 57 µM, O=c1[nH]c(=O)n(Cc2ccco2)c2c1C(C(F)(F)F)(C(F)(F)F)N=C(c1ccco1)N2 > 25.6 µM, COc1ccccc1Cc1nc(-c2ccc(C)cc2)no1 > 57 µM, O=C(c1cccc2ccccc12)N1CCN(c2ccccc2F)CC1 26 µM, CC(C(=O)Nc1ccccc1-c1ccccc1)N1CCOCC1 (stereo not drawn) > 57 µM, Cc1cccc(-n2ncc3c(N4CCc5ccccc54)ncnc32)c1 > 57 µM, O=C(c1cccs1)N1CCC(c2nc3ccccc3s2)CC1 > 57 µM, Cc1cc(N2CCCC2)n2nc(C)c(-c3ccccc3)c2n1 > 57 µM, CSc1nc(O)c(Cc2ccccc2)c(=O)[nH]1 > 25.6 µM, Cc1ccc(-c2c3c(=O)n(C)c(=O)n(C)c3cn2-c2ccccc2O)cc1 > 57 µM, O=C(CN1C(=O)C2C3C=CC(C3)C2C1=O)NCCc1ccccc1Cl (stereo not drawn) > 57 µM, CCOC(=O)c1sc2nc(CSCC(=O)OCc3ccc(C(=O)OC)o3)[nH]c(=O)c2c1C > 57 µM, COc1cccc(N(CC(=O)NC2CCCC2)C(=O)Cn2nnc(-c3ccc(C)cc3)n2)c1 > 57 µM, Cc1ncc(CC(=O)n2cc(C(=O)c3cc(Cl)ccc3O)cn2)s1 > 57 µM, CCC(CC)C(=O)Nc1cc(C(=O)OC)cc(C(=O)OC)c1 > 57 µM, Cc1ccc(Cc2nc(-c3cccc(C)c3)no2)cc1 > 57 µM, N#Cc1ccc(OCCN2C(=O)NC3(CCSC3)C2=O)cc1 (stereo not drawn) > 57 µM, CCOC(=O)N1CCN(CC(=O)c2c(C)[nH]c3ccccc23)CC1 > 57 µM, COC(=O)Cc1nc2ccccc2[nH]1 > 57 µM, CCCc1nnc(NC(=O)c2cc(OC)cc(OC)c2)s1 > 57 µM, O=C(C1CCCO1)N1CCC(c2nc3ccccc3[nH]2)CC1 (stereo not drawn) > 57 µM, Cn1nnnc1SCc1cc(=O)[nH]c2ccccc12 > 57 µM, CN(C)CCCNc1c2c(c(C#N)c3nc4ccccc4n13)CCC2 > 57 µM, Cn1c(SCc2c(F)cccc2Cl)nnc1-c1cnccn1 > 57 µM, Cc1nnc(SCC(N)=O)n1CC1CCCO1 (stereo not drawn) > 57 µM, O=C(c1ccccc1)N1CCN(C(=O)N2CCCCC2)CC1 > 57 µM, Cc1cc(C(=O)COC(=O)CCCN2C(=O)c3ccccc3C2=O)c(C)n1C > 57 µM, COC(=O)C(CC(=O)Nc1cc(C)ccc1C)Nc1ccccc1OC (stereo not drawn) > 57 µM, O=C(Oc1ccccc1)c1ccc2nccnc2c1 > 57 µM, COc1ccc2oc(C)c(NC(C)=O)c2c1 > 57 µM, O=C(CC1Nc2ccccc2NC1=O)Nc1ccccc1 (stereo not drawn) > 11.4 µM, COC(=O)CCSc1nccn1Cc1ccccc1 > 57 µM, COc1ccc(CCNC(=O)CN2CCC(n3nnc4cc(F)ccc43)CC2)cc1OC > 57 µM, Cc1noc(NS(=O)(=O)c2ccc(NC(=O)C34CCC(CC3)C4)cc2)c1C > 57 µM, N#Cc1nc(COc2ccc(-c3ccccc3)cc2)oc1NCc1cccnc1 > 57 µM, N#Cc1nc(Cc2ccccc2)oc1NCCc1ccccc1 > 57 µM, CCOc1cc(-c2nc3cc(C)ccn3c2NCC2CCCO2)ccc1O (stereo not drawn) > 57 µM, O=C(Nc1ccc(Oc2ccccc2)cc1)c1ccco1 51.8 µM, CC1CCN(C(=O)Cn2cc(C(=O)c3ccco3)c3ccccc32)CC1 > 57 µM, Cn1c(=O)c(=O)n(C)c2cc(S(=O)(=O)NCCc3ccccc3)ccc21 > 57 µM, NC(=O)COc1ccc2c3c(c(=O)oc2c1)CCCCC3 > 57 µM, CCn1c(=N)n(CC(=O)c2cccc(OC)c2)c2ccccc21 38.1 µM, CC(NCCO)C(=O)C12CC3CC(CC(C3)C1)C2 (stereo not drawn) > 57 µM, COc1ccc(CNC(=O)c2c(C)cc(=O)oc2C)cc1OC > 25.6 µM, COc1ccc(NC2CC(=O)N(C)C2=O)cc1 (stereo not drawn) > 25.6 µM, COc1ccc(C(=O)N(Cc2ccc(N(C)C)cc2)C2CCS(=O)(=O)C2)cc1 (stereo not drawn) > 57 µM, CC(C)n1c(SCC(=O)Nc2ccccc2N2CCCCC2)nc2c1c(=O)n(C)c(=O)n2C > 57 µM, CC(C)c1nc(-c2ccccn2)no1 > 57 µM, CCN(CC)S(=O)(=O)c1ccc2nc(CSc3nnnn3-c3ccc(O)cc3)[nH]c2c1 > 57 µM, CCOC(=O)c1cc(-c2nnc(-c3cc(OC)c(OC)c(OC)c3)o2)c(C)nc1C > 57 µM, CCn1c(CNC(=O)c2ccc(OC)c(OC)c2)nnc1SCC(=O)Nc1ccccc1 > 57 µM, COC(=O)c1[nH]c2ccccc2c1NS(=O)(=O)c1ccc(OC)cc1OC > 57 µM, CC1CCCCN1CC(=O)NCc1ccc2c(c1)OCO2 (stereo not drawn) > 57 µM, O=C(O)CCCC(=O)Nc1ccccc1-n1ccnc1 > 57 µM, COc1cc(OC)cc(C(=O)Nc2ncc3c(n2)CC(C)(C)CC3=O)c1 > 57 µM, COc1ccc(N2C(=O)c3cccc4cccc(c34)C2=O)nn1 > 57 µM, COc1ccc(S(=O)(=O)N(CCCN2CCCC2=O)Cc2cc3c(C)ccc(C)c3[nH]c2=O)cc1 > 57 µM, Cc1ccc(NC(=O)CS(=O)CC(=O)N(c2ccccc2)C(C)C(=O)NC2CCCC2)cc1 (stereo not drawn) > 57 µM, Cn1c(=O)c2c(nc(N3CCCCCC3)n2CC(O)COc2ccc(Cl)cc2)n(C)c1=O (stereo not drawn) > 57 µM, Fc1ccc2nc(N3CCCCC3)sc2c1 41.1 µM, CCOc1cc(C(=O)Nc2ncccn2)cc(OCC)c1OCC > 57 µM, CCCCC(CC)C(=O)Nc1ccc(Cl)cn1 (stereo not drawn) > 57 µM, Cc1cc(Cl)c(S(=O)(=O)NCc2cccnc2)cc1OCC(N)=O > 57 µM, O=C(Nc1cnn(Cc2ccc(Cl)cc2)c1)C1CCCC1 > 57 µM, COc1ccc2[nH]c(=O)c(-c3noc(-c4ccc(F)cc4)n3)cc2c1 > 57 µM, CCN(Cc1cc2cc(C)ccc2[nH]c1=O)S(=O)(=O)c1ccccc1 > 57 µM, COc1ccc(CNC(=O)c2cc3c(=O)n4ccccc4nc3n(CC3CCCO3)c2=N)cc1 (stereo not drawn) > 57 µM, CCOC(=O)N1CCC(NC(=O)c2ccc3nc(N4CCOCC4)sc3c2)CC1 > 57 µM, CCOC(=O)c1sc(NC(=O)c2cc(S(=O)(=O)N3CCOCC3)ccc2C)nc1C > 57 µM, COc1ccc(CCN2C(=O)c3[nH]nc(-c4ccccc4O)c3C2c2ccc(C)cc2)cc1OC (stereo not drawn) > 57 µM, CCCCCCn1c(CN2CCCCC2)nc2c1c(=O)n(C)c(=O)n2C > 57 µM, FC(F)(F)c1nnc2sc(-c3ccco3)nn12 > 57 µM, O=C(NCc1ccccn1)c1cc2ccccc2oc1=O > 57 µM, CCc1nnc(NC(=O)CSc2nnc(-c3ccncc3)n2Cc2ccccc2)s1 > 57 µM, CCCCc1cc(=O)oc2cc(C)cc(OCc3nn[nH]n3)c12 > 57 µM, O=C(Nn1cc(C(=O)N2CCN(c3ccccc3F)CC2)c2ccccc2c1=O)c1cnccn1 > 57 µM, Cc1nn(Cc2ccccc2)c(Cl)c1C(=O)OC1CCOC1=O (stereo not drawn) > 57 µM, CNC(=O)C1CC(=O)N(Cc2ccc3c(c2)OCO3)C(=Nc2ccc(F)cc2)S1 (stereo not drawn) > 57 µM, N#CC1=C(N)C(C#N)(C#N)[C@H](c2ccsc2)[C@H]2COCC=C12 > 57 µM
